Assay outcomes: PubChem BioAssay, The Scripps Research Institute Molecular Screening Center
This is a sample that favours compounds with a hit; in the whole collection about 1.8% have one here.
Fam108B inh – Fam108B inhibition, counter-screen for RBBP9 inhibitors. recombinant Fam108B, FP-Rh probe fluorescence polarization. 0.33% of 300,000 active. inhibition, % at 9.51 µM;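 active = inhibition above the screen mean inhibition plus 3 SD, computed separately per campaign, cut at about 18% in these data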;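 also: inhibitors lower polarization as less probe binds the enzyme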
LYPLA1 inh – blocks human lysophospholipase 1, a PME1 counter-screen. 0.16% of 320,000 active. AID 2174. inhibition, % at 5.9 µM. recombinant LYPLA1, FP-Rh probe fluorescence polarization;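 active = inhibition above the mean of all tested compounds plus 3 SD, set per campaign, cut at about 14% in these data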;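 also: inhibitors block serine hydrolase probe labeling of LYPLA1 so polarization falls; 0% = enzyme with DMSO and 100% = wells lacking LYPLA1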
Target sequence (O75608 whole entry, looked up): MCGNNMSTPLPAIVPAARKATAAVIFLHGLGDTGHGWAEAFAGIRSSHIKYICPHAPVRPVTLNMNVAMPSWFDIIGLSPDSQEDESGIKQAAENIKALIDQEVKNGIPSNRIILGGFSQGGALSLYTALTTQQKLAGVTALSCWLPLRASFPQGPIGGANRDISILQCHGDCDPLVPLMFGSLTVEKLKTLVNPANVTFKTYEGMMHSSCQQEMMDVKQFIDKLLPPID
PME-1 inh – PME-1 (human) inhibition; inhibition, % at 5.9 µM; recombinant PME-1, FP-Rh probe fluorescence polarization; AID 2130; 0.53% of 320,000 active; Q9Y570;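 active = inhibition above the campaign mean of all compounds plus 3 SD, cut at about 26% in these data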;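 also: competitive labeling of PME-1 active site by serine hydrolase directed probe; 0% = PME-1 with DMSO and 100% = wells lacking PME-1 enzyme; inhibitors block probe labeling so polarization falls and inhibition rises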
GSTO1 inh – blocks human GSTO1 in RBBP9 counter-screen; P78417; recombinant GSTO1, activity-based probe fluorescence polarization; inhibition, % at 5.96 µM; 1.1% of 300,000 active; AID 1974;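 active = inhibition above the campaign mean inhibition plus 3 SD, cut at about 35% in these data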;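 also: 0% = GSTO1-1 with DMSO and 100% = wells lacking GSTO1-1 enzyme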
Target sequence (P78417 whole entry, looked up): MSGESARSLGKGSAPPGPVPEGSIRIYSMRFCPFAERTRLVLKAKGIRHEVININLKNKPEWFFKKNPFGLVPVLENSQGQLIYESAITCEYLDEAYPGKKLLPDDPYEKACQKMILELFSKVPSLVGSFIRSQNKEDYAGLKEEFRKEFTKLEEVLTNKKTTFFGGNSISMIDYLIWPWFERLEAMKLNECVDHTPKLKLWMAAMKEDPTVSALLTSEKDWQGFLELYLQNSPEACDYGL
LYPLA2 counter – counter-screen for PME1 inhibitors: inhibitors of human LYPLA2; O95372; recombinant LYPLA2, FP-Rh probe fluorescence polarization; inhibition, % at 5.9 µM; 0.38% of 320,000 active;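 active = inhibition above the screen-wide mean plus 3 SD, limit set per campaign, cut at about 26% in these data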;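 also: 0% = LYPLA2 with DMSO and 100% = wells lacking LYPLA2 enzyme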
PAD4 FP inh – PAD4 (human) enzyme inhibition | Q9UM07 | recombinant PAD4, RCA probe fluorescence polarization | inhibition, % at 6.36 µM | 0.41% of 330,000 active | AID 485272;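 active = percent inhibition above a cutoff equal to the mean of all tested compounds plus 3 SD, cut at about 15% in these data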;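 also: 0% = PAD4 with RCA probe and DMSO and 100% = probe without PAD4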
Active calls of the source: *; . = no result shown.

SMILES | Fam108B inh | LYPLA1 inh | PME-1 inh | GSTO1 inh | LYPLA2 counter | PAD4 FP inh
c1cncc(C2Nc3cccc4cccc(c34)N2)c1 | 17 | -14 | 11 | 64* | -10 | -7
CCC(=O)c1cn(Cc2ccccc2C#N)c2ccccc12 | -5 | -1 | 35* | 2 | 2 | -2
NP(=O)(Oc1ccc(Cl)cc1)Oc1ccc(Cl)cc1 | -1 | -5 | 71* | 21 | -3 | 3
CC(=O)c1ccc2c(c1)C1C(Cl)C(Sc3ccccc3[N+](=O)[O-])CC1C(c1ccccc1[N+](=O)[O-])N2 (configuration not stated) | 1 | -16 | 86* | -8 | -13 | -4
c1cncc(C2CCCCN2)c1 (configuration not stated) | 6 | 2 | -7 | 3 | 2 | -4
CN1CCc2nc(N)c(C#N)c(-c3ccccc3)c2C1 | -4 | 4 | 0 | 36* | 1 | 4
COc1ccc(C(O)P(=O)(Oc2ccccc2)Oc2ccccc2)cc1 (configuration not stated) | 3 | 2 | 38* | 21 | -6 | -5
CC(C)CN1CCN(Cc2ccc(C(F)(F)F)cc2)CC1CCO (configuration not stated) | 3 | -1 | 5 | 4 | 3 | 1
ClCCN1CCN(c2ccnc3cc(Cl)ccc23)CC1 | 1 | -6 | -1 | 2 | -3 | 0
CCCN(CCC)C(=O)Cc1c(-c2ccc(Cl)cc2)nc2c(Cl)cc(Cl)cn12 | 12 | -3 | -4 | 5 | -1 | 1
CCCCn1c(NC(=O)c2ccc(Br)o2)c(C(=O)OCC)c2nc3ccccc3nc21 | 59* | 81* | 34* | 90* | 89* | 72*
O=P(CCl)(Nc1ccccc1)C(Cl)(Cl)Cl (configuration not stated) | 4 | 2 | 30* | -3 | 5 | -2
CC/C(CC(c1ccccc1)c1c(O)c2ccccc2oc1=O)=N\NC(N)=S (configuration not stated) | 1 | -2 | -4 | -7 | -5 | -1
O=C1Nc2cc(C(=O)N3CCC4(CC3)OCCO4)ccc2NC1CSCc1cccc(F)c1 (configuration not stated) | 0 | 2 | -7 | -17 | 8 | -5
Nc1c(C(=O)NC2CCCC2)c2nc3ccccc3nc2n1CC1CCCO1 (configuration not stated) | 4 | -4 | 13 | 66* | -7 | 19*
O=P(Oc1ccccc1)(Oc1ccccc1)C(O)c1ccc(Cl)cc1 (configuration not stated) | 1 | 1 | 47* | 8 | 4 | 0
CCC(C)n1c(O)c(/C=N/Nc2ccccc2)c(=O)[nH]c1=S (configuration not stated) | 1 | -7 | 1 | -5 | -1 | -30
O=C1C(=O)c2cccc3cccc1c23 | 2 | -3 | 9 | 38* | 4 | -7
C#CC[N+]1(C)[C@@H]2CC[C@H]1CC(OC(=O)C(CO)c1ccccc1)C2 (some centres not stated) | 3 | 0 | 0 | -4 | -2 | 0
CC1(O)CCN2C(=O)CCc3cccc1c32 (configuration not stated) | . | 3 | -5 | . | 0 | -6
CCCCn1c(N)c(C(=O)NCCN2CCOCC2)c2nc3ccccc3nc21 | -1 | -1 | 3 | -1 | 2 | -4
O=C(c1cn(Cc2ccccc2)c2ccccc12)C1CC1 | -4 | -4 | -6 | 5 | -3 | -5
CC1(C)NC(=O)[C@H]2CCCN21 | -1 | 0 | -1 | 8 | -1 | 1
O=P(Oc1ccccc1)(Oc1ccccc1)C(O)c1ccccc1 (configuration not stated) | 2 | 0 | 46* | -44 | 8 | -2
Cc1cccc(C(=O)Nc2ccc3c(c2)CC2(C(=O)N(C)C(=O)N(C)C2=O)C2CCCN32)c1 (configuration not stated) | -4 | -3 | -11 | 3 | -4 | -2
SMILES | Fam108B inh | LYPLA1 inh | PME-1 inh | GSTO1 inh | LYPLA2 counter | PAD4 FP inh
C=C1[C@H]2CC[C@H]3[C@]4(C)C[C@H](O[C@@H]5OC(CO)[C@@H](OSOOO)[C@H](OS(=O)(=O)O)[C@H]5OC(=O)CC(C)C)C[C@@H](C(=O)O)[C@H]4CC[C@]3(C2)[C@H]1O (some centres not stated) | . | . | . | . | . | -1
O=C1NC(=O)N(Cc2ccccc2)C(=O)/C1=C\c1ccco1 | 3 | -1 | -1 | 18 | -5 | -22
COc1cc(/C=C/c2nc3ccccc3c(=O)n2-c2ccc(O)cc2)ccc1O | 7 | -8 | 26 | -13 | -1 | -1
COc1cc(/C=C/c2nc3ccccc3c(=O)n2-c2ccccc2O)ccc1O | 1 | -3 | 10 | -15 | -1 | 1
Nc1c(C(=O)NCC2CCCO2)c2nc3ccccc3nc2n1Cc1ccco1 (configuration not stated) | -1 | -4 | -4 | 16 | -8 | -10
CN(C)C1(c2nnnn2CCOC(=O)Nc2ccc(Cl)cc2)CCCCC1 | 2 | 3 | 37* | -4 | 15 | 0
O=C1NC(=O)N(CCC2=CCCCC2)C(=O)/C1=C/c1ccc(O)cc1 | 1 | -1 | -2 | 35* | 4 | -2
Nc1c(C(=O)NCCc2ccccc2)c2nc3ccccc3nc2n1CCN1CCOCC1 | 11 | -5 | 11 | 10 | -6 | -2
CCC(C)N1C(=O)/C(=C/c2ccc3c(c2)CCN3CCCCl)C(=O)NC1=S (configuration not stated) | -2 | -4 | -10 | 37* | -5 | -6
O=C1NC(=S)N(c2ccc(F)cc2)C(=O)/C1=C/c1ccco1 | 52* | -11 | -17 | 3 | 7 | -11
CCN(CC)S(=O)(=O)c1cc(NC(=O)C(C)N2CC=C(c3ccccc3)CC2)ccc1C (configuration not stated) | -13 | -6 | 47* | -6 | -13 | 1
CN[C@H]1C[C@H]2O[C@@](C)([C@H]1OC)n1c3ccccc3c3c4c(c5c6ccccc6n2c5c31)C(=O)NC4 | 48* | -19 | 52* | -7 | -3 | 3
Cc1ccc(C(O)P(=O)(Oc2ccccc2)Oc2ccccc2)cc1 (configuration not stated) | 3 | 2 | 38* | 10 | 8 | 4
COC(=O)C1=C(c2c(C)noc2C)C[C@@H]2CC[C@H]1N2C(=O)NC1CC1 | . | 1 | -4 | . | 3 | -1
CC(C)(C)C(=O)O[C@H]1CC[C@@]2(C)C(=CC(=O)C3C2CC[C@]2(C)C(=O)[C@@H](F)CC32)C1 (some centres not stated) | . | . | . | . | . | 0
O=C1CN(C(=O)COC(=O)Cc2ccccc2)c2ccccc2N1 | 0 | 0 | 0 | 35* | 6 | -3
CC[C@H](C)/C=C(C)/C=C/C1=CC2=C(Cl)C(=O)[C@@](C)(OC(C)=O)C(=O)C2=CO1 | 12 | 1 | 1 | 36* | 10 | 9
COC(=O)C1=C(c2cccc(OCc3ccccc3)c2)C[C@@H]2CC[C@H]1N2C(=O)NCc1cc(C)oc1C(F)(F)F | . | 0 | -7 | . | 5 | 1
C/C(CC(c1ccccc1)c1c(O)c2ccccc2oc1=O)=N\Nc1ccc([N+](=O)[O-])cc1[N+](=O)[O-] (configuration not stated) | 6 | 3 | 5 | 37* | 5 | -10
